Calls of active or inactive are those of the source. The rule behind the calls is not given here.

The values below come from PubChem BioAssay.

This assay concerns Aerobactin synthetase IucA (Klebsiella pneumoniae, hypervirulent). Put plainly: biochemical IucA inhibition screen of LOPAC library by absorbance (AID 1346212).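 Note: 100% = no compound wells and 0% = no enzyme wells.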 The conditions noted are these: IucA enzyme assay, absorbance (OD) readout; hits give low values;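 tested at 8 µM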.
For orientation: remaining activity means the signal under treatment as a percentage of the control signal. For the compound `CCOC(=O)C1=C(C)NC(C)=C(C(=O)OC)C1c1cccc([N+](=O)[O-])c1` (stereo unspecified), the remaining activity is 112% (inactive).

On to `NC(N)=NC(N)=Nc1cccc(Cl)c1`, for which the remaining activity is 102% (inactive).

In the case of `O=c1c2ccccc2nc2n1CCc1c-2[nH]c2ccccc12`, the remaining activity was 82.9% (inactive).

Consider `NC(=O)c1ccccc1`, for which the remaining activity was 109% (inactive).

Turning to `CC(=O)c1ccc(S(=O)(=O)NC(=O)NC2CCCCC2)cc1`, the remaining activity is 127% (inactive).

On to `CCCCCCCCCC[Si](C)(C)CCC(=O)NC(Cc1ccc(C)cc1)c1ccccc1` (stereo unspecified), for which the remaining activity is 116% (inactive).

On to `C[C@H](NC(=O)/C(C#N)=C/c1ccc(O)c(O)c1)c1ccccc1`, for which the remaining activity is 95.7% (inactive).

Consider `Cc1cccc(/C=C/c2ccccc2)n1`, for which the remaining activity was 81% (inactive).

Take `CC1=C(C)C(=O)C(CCCCC#CCCCC#CCO)=C(C)C1=O`: the remaining activity is 118% (inactive).

For the compound `CC[C@H]1CN2CCc3cc(OC)c(OC)cc3[C@@H]2C[C@@H]1C[C@H]1NCCc2cc(OC)c(OC)cc21`, the remaining activity is 123% (inactive).

For the compound `CC(=O)OCC(=O)[C@@]1(O)CC[C@H]2[C@@H]3CCC4=CC(=O)CC[C@]4(C)[C@H]3C(=O)C[C@@]21C`, the remaining activity is 102% (inactive).

Take `CN1[C@@H]2CC[C@H]1CC(OC(=O)[C@H](CO)c1ccccc1)C2` (stereo partly specified): the remaining activity was 107% (inactive).

For the compound `CC[N+](CC)(CC)CC(=O)Nc1c(C)cccc1C`, the remaining activity is 113% (inactive).

As to `OC[C@H]1O[C@@H](n2cnc3c(N[C@H]4CCC[C@@H]4O)ncnc32)[C@H](O)[C@@H]1O`, the remaining activity is 123% (inactive).

As for `O=C(c1cc(O)c(O)c([N+](=O)[O-])c1)c1ccccc1F`, the remaining activity is 104% (inactive).

As for `S=C(S)OC1CC2CC1C1CCCC21` (stereo unspecified), the remaining activity was 94.5% (inactive).
